Assays:
Experiment in all cases: log2 ratio of Biotin-Ahx-Ub-VS probe labelling (fragment/DMSO); higher = less target engagement (more negative = stronger competition), active = hit call of the paper (q ≤ 0.05, log2 ratio ≤ -1)
Conditions in all cases: compound concentration: 200 uM; treatment time: 3 h
OTUD6B = biological target: T1, OTUD6B (UniProt Q8N6M0)
T1 sequence (whole entry): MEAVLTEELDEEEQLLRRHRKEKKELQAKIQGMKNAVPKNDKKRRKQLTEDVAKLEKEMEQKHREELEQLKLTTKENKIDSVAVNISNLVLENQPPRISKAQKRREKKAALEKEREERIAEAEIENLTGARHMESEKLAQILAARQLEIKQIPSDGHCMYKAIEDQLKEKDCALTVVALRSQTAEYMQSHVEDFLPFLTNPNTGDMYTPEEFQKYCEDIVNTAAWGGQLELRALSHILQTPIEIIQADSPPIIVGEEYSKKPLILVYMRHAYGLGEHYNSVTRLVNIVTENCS
Method in brief: (§1)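 Lysate from HEK293T cells, 495 µg per sample in Tris/CHAPS/IGEPAL buffer with protease inhibitors, was treated for 3 h in triplicate with fragment at 200 µM or vehicle. Biotin-Ahx-Ub-VS was next added at 0.5 µM final for 1 h. The labelled DUBs were enriched with NeutrAvidin, digested with LysC and trypsin, and run by diaPASEF LC-MS/MS, with values given as average log2 fragment/vehicle ratios by unpaired t-test on global-median-normalised Spectronaut quantities of proteins with ≥2 unique peptides.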

OTUD7B = biological target: T2, OTUD7B (UniProt Q6GQQ9)
T2 sequence (whole entry): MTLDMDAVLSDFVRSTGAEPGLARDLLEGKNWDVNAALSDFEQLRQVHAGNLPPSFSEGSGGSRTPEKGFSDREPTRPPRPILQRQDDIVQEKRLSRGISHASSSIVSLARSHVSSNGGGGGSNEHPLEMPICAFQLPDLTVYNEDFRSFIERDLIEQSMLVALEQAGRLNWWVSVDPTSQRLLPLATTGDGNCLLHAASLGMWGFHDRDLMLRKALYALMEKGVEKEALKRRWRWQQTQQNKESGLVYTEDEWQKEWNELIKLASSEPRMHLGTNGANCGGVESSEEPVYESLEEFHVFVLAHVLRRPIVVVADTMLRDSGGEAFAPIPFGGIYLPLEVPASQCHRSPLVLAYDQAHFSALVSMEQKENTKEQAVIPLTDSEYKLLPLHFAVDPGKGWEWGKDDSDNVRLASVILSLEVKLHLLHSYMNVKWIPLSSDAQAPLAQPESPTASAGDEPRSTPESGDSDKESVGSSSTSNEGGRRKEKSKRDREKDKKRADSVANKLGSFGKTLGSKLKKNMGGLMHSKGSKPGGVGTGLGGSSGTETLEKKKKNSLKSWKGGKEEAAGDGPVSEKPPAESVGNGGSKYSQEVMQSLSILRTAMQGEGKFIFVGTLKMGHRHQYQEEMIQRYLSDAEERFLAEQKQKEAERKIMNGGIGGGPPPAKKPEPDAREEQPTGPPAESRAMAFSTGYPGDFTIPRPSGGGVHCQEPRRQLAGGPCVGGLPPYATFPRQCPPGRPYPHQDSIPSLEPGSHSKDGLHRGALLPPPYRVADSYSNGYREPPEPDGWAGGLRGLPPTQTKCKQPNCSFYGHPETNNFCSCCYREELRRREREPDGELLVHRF
Method in brief: as §1

PRPF8 = PRPF8 (UniProt Q6P2Q9)
Method in brief: as §1

PSMD7 = biological target: T3, PSMD7 (UniProt P51665)
T3 sequence (whole entry): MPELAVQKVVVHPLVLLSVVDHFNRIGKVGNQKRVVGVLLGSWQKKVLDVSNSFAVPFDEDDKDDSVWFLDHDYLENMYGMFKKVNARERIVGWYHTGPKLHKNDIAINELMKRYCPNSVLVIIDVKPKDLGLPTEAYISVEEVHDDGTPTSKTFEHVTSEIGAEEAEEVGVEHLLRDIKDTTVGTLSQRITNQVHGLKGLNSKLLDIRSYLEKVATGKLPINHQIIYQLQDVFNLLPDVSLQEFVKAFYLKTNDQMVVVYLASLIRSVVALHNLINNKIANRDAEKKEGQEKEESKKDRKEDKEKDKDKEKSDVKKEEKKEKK
Method in brief: as §1

UCHL1 = UCHL1 (UniProt P09936)
Sequence of UCHL1 (P09936 whole entry, looked up): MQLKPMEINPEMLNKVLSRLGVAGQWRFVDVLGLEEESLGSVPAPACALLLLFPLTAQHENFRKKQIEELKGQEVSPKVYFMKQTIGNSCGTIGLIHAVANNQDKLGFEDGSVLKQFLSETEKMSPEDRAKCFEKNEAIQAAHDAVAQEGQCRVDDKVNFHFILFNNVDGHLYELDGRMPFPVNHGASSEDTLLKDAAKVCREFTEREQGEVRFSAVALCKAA
Method in brief: as §1

UCHL3 = biological target: T4, UCHL3 (UniProt P15374)
T4 sequence (whole entry): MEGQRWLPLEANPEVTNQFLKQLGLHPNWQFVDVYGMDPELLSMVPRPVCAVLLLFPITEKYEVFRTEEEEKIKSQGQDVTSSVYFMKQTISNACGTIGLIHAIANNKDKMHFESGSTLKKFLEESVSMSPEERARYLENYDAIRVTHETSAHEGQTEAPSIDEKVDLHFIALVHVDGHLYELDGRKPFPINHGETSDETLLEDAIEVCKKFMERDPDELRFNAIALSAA
Method in brief: as §1

UCHL5 = biological target: T5, UCHL5 (UniProt Q9Y5K5)
T5 sequence (whole entry): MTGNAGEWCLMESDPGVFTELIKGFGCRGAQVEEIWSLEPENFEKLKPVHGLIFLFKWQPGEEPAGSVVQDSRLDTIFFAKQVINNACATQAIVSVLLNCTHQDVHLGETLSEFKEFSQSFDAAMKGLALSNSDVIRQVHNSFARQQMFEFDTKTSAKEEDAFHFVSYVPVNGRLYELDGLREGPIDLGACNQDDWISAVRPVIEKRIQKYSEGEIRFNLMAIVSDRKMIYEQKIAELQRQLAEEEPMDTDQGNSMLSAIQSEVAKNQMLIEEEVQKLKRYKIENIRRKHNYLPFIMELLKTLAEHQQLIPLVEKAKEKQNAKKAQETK
Method in brief: as §1

USP10 = USP10 (UniProt Q14694)
Sequence of USP10 (Q14694 whole entry): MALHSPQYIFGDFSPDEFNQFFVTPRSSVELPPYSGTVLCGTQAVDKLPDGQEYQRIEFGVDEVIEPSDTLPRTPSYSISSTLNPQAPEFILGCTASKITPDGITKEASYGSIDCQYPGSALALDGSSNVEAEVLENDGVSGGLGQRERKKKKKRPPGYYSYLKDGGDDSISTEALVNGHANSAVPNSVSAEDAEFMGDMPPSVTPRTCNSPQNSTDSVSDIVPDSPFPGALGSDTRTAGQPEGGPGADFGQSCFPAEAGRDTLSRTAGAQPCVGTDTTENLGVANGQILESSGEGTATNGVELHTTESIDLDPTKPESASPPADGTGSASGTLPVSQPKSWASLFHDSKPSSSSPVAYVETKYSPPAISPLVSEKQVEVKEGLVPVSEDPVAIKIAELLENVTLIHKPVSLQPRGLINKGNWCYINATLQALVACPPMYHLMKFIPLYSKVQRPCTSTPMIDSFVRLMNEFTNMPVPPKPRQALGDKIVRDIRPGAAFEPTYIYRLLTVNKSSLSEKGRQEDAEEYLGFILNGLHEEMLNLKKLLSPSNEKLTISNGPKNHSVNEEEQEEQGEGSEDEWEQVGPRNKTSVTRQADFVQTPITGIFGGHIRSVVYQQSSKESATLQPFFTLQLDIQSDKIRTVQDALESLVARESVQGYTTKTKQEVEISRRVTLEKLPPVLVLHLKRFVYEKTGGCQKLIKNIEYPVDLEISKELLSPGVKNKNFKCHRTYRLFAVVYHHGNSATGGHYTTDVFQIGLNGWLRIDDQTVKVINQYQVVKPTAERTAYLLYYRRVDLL
Method in brief: as §1

USP15 = biological target: T6, USP15 (UniProt Q9Y4E8)
T6 sequence (whole entry): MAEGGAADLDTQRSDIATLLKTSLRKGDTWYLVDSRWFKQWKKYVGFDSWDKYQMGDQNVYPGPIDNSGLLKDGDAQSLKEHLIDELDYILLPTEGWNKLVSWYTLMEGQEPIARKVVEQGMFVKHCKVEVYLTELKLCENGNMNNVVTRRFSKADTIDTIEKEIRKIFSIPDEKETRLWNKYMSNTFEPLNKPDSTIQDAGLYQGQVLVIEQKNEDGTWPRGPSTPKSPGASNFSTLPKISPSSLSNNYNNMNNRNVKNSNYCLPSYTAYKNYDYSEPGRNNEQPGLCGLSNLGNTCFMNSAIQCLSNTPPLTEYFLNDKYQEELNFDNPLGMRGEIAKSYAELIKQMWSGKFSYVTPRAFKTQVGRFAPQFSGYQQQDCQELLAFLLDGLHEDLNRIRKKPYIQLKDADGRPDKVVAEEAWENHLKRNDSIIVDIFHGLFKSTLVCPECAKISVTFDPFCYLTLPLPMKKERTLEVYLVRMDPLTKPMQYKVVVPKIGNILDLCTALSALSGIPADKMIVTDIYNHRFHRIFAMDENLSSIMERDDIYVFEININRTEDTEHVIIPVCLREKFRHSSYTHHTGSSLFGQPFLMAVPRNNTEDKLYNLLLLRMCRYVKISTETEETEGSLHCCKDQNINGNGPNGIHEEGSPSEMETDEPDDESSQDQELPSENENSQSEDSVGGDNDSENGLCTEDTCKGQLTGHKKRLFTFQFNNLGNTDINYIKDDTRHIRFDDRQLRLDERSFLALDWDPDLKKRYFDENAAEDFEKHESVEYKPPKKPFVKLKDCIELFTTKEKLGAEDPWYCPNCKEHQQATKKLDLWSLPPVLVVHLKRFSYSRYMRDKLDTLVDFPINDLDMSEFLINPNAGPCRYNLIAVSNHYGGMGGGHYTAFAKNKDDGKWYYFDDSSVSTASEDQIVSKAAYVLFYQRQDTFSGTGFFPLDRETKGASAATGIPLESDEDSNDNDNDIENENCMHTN
Method in brief: as §1

USP16 = USP16 (UniProt Q9Y5T5)
Sequence of USP16 (Q9Y5T5 whole entry, looked up): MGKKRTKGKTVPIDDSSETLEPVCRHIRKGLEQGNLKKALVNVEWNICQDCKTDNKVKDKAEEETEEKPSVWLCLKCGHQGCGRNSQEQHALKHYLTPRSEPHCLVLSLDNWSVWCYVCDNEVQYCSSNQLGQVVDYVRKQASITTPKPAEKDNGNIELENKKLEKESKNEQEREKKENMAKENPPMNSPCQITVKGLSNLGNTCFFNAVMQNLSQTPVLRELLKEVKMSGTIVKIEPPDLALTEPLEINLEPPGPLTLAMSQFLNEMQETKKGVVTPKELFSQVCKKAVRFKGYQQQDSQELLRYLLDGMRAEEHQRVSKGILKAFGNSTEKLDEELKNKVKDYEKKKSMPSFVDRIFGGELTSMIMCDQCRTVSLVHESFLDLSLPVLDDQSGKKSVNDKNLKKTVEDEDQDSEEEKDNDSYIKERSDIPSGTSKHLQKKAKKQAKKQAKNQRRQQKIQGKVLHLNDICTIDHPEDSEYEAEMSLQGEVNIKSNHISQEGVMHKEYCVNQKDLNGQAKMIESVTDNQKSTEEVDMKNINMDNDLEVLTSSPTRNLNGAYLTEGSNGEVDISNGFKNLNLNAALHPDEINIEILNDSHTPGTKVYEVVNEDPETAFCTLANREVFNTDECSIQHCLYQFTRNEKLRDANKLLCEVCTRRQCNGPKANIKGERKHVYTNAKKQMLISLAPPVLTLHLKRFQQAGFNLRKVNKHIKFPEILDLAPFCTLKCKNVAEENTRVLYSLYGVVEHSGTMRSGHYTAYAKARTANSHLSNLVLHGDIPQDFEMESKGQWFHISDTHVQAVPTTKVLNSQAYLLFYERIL
Method in brief: as §1

Measured: log2 ratio of Biotin-Ahx-Ub-VS probe labelling

Cl.O=C(CCl)NCc1ccnc(Oc2ccccc2F)c1
inactive: OTUD6B -0.263 | OTUD7B -0.533 | PRPF8 -0.054 | PSMD7 -0.0622 | UCHL3 0.27 | UCHL5 -0.282 | USP10 -0.187 | USP15 -0.115 | USP16 0.275
active: UCHL1 -1.49

Reference: the supplement of paper PMC11732987, “Enantioselective OTUD7B fragment discovery through chemoproteomics screening and high-throughput optimisation” (Communications Chemistry, 2025)
